± gives the standard deviation.
The sequences below were run on MILI (PIWIL2) piRISC loaded with L1MC piRNA (26 nt) (assay: pre-steady-state target cleavage rate (min^-1); guide: L1MC piRNA 5'p-UAACUAAAUACUAUGCAAGCUGUAGG; MIWI and MILI are mouse PIWI proteins and EfPiwi is from a freshwater sponge; tags in brackets are library labels; higher = faster piRNA-guided slicing of the target). Settings: auxiliary factor: 500 nM mouse GTSF1.
Summary of the method: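 Cleave-'n-Seq measured uncleaved targets by sequencing after a transcribed, DNA-blocked target RNA library […] was mixed with 1 nM active affinity-purified piRISC holding one synthetic guide, with or without 500 nM GTSF1 partner protein, at 33 °C in HEPES–potassium acetate buffer for 0–8 or 0–960 min. Counts were normalised to depth and to weakly complementary targets, three trials were pooled, and k3 was capped at 0.0001 min^-1. A burst-and-steady-state fit gave the pre-steady-state cleavage rate.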
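Further: 1 nM active piRISC with 0.1 nM target library at 33 °C single turnover.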

Sequence | pre-steady-state target cleavage rate
UCCUGGAUGAGCUUGCAUAGUAUUUAGGUA | 0.166 ± 0.04
UCCUGGAUGAGCUUGCAUAGUUUUAAGUUA | 0.0195 ± 0.0084
UCCUGGAUGUCGUUGCAUAGUAUUUAAUUA | 0.0359 ± 0.013
UCCUGGAACAGGAAGCAUAGUAUUUUCAAA | 0.00836 ± 0.0043
UCCUGGAUGUGCUUGGAUAGUAUUUAGAUA | 0.00891 ± 0.0052
UCCUGGUACAGCUUGCAUAGUAUGUAGUUA | 0.03 ± 0.011
UCCUGGAUCAGCUUGCAUAGUAAAAACAAA | 0.027 ± 0.0099
UCCUGCUACUCCUUGCAUAGUAUUUUCAAA | 0.0369 ± 0.013
UCCUCCUACAGCUUCGAUAGUAUUUACAAA | 0.0556 ± 0.016
UCCUGGAUCAGCUUGCAUAGUUUUUACUUA | 0.00933 ± 0.0038
UCCUGGAUGUCCUAGCAUUGUAUUUAGUUA | 0.0111 ± 0.0048
UCCUGGUAGAGCUUGCAUACUAUUUAGUUA | 0.0467 ± 0.011
UCCUGGAUCAGCUUGCAUAGUUAAAUCAAA [g10:g22:cont:t1A] | 0.00426 ± 0.0036
UCCUGGAUGAGCUUGCAUAGUAUAUUAGUUA | 0.158 ± 0.017
UCCUGGAUGAGCAAGCAUAGUAUUUACAAA | 0.0174 ± 0.0067
UCCUGGAUGAGCAUCCAUAGUAUUUAGUUA | 0.231 ± 0.059
UCCUGGAUGUCGUUGCUUAGUAAUUAGUUA | 0.0131 ± 0.0058

Sequence | pre-steady-state target cleavage rate
UCCUGGAUGAGCUUGCAUAGUAUUUUGUAA | 0.0267 ± 0.011
UCCUCCUACAGCUUGCAUAGUAUUUACAUA | 0.177 ± 0.041
UCCUGGAUGAGCUUGCAUAGUUUUUAGUAA | 0.0181 ± 0.0068
UCCUGCUACACCUUGCAUAGUAUUUAGAUA | 0.112 ± 0.032
UCCUGGAUGUCGAAGUCAUAGUAUUUAGUUA | 0.00447 ± 0.003
UCCUGCUACACGUUGCAUAGUAUUUAGAAA | 0.0396 ± 0.013
UCCUGGAUGAGGUUGCAUACUAUUUAGUUA | 0.0167 ± 0.006
UCCUGGAACACCUUGCAUAGUAUUUACUUA | 0.0546 ± 0.018
UCCUGGAACAGCUUGGAUAGUAUUUAGAUA | 0.137 ± 0.024
UCCUGGAUGUGCUUGCAUUGUAUUUAGUAA | 0.0856 ± 0.015
UCCUGCUACAGCUUGCAUACUAUAUAGUUA | 0.0515 ± 0.015
UCCUGGAUGUGCUUGCAUAGUAUAAAGUAA | 0.0114 ± 0.0059
UCCUGGAUCAGCUUGCAUAGUUUUUACAAA | 0.012 ± 0.0052
UCCUGGAUCAGCUUGCAUACUAUAUAGUUA | 0.018 ± 0.0043
UCCUCCUACAGCUUCCAUACUAUUUAGUUA | 0.0171 ± 0.0071
UCCUGCUACAGCUUGCAUAGUAAAAAGAAA | 0.0111 ± 0.0048

From the supplement of paper PMC10338343
